From ChEMBL document CHEMBL3988442, “University of Dundee, Small-Polar-MMV Screening Library” (2021)
Screen size: about 38,000 compounds; about 1,200 (3.2%) showed an effect of 50% or more. The median lay at about -58%. What follows is part of a selection rich in strong results, with near analogues and random picks from the rest.

System: Plasmodium falciparum
Assay: Calibr Malaria Delayed Death Assay SOP
Format: functional, organism-based
Set-up: scale not given: in the data most compounds retested in dose-response had high values
Conditions: concentration 4.99e-06 (unit not given; other assays of the set use mol/L)

Compound	Percent Effect [%]
CC(C)NC(=O)c1noc2c1CN(Cc1cnn(C)c1)CC2	-77.7
Cc1ccc(CN2CCc3ncnc(-c4ccoc4)c3CC2)o1.O=C(O)C(F)(F)F	-147
COCC[C@]1(O)CCN(c2ncc(Cl)cc2F)C[C@H]1C	-23.85
CN(Cc1cncnc1)[C@@H]1CN(Cc2ccco2)C[C@@H]2CCCO[C@@H]21.O=C(O)C(F)(F)F.O=C(O)C(F)(F)F	-10.65
CSc1ccc(-c2nc(CN3CCNCC3C)c(C)o2)cc1 (configuration not stated)	34.18
COCCN1C[C@H]2CCC[C@@H](CNc3ncccn3)[C@H]2C1.O=C(O)C(F)(F)F.O=C(O)C(F)(F)F	19.85
COc1ccc(CN2C[C@H]3CCC[C@@H](CN(C)C)[C@H]3C2)cn1.O=C(O)C(F)(F)F.O=C(O)C(F)(F)F	48.48
CCOc1ccnc(N2CCCN(c3nc(C4CC4)ns3)CC2)n1	50.17
Cc1ccccc1C(NC(=O)NCC1(CO)CC1)C1CC1 (configuration not stated)	-98.91
CN(C)C(=O)c1cnc2n1CCN(Cc1cccc(C#N)c1)C2.O=C(O)C(F)(F)F	-58.91
CCOCCN1CCN(CC(O)c2ccc(C)c(C)c2)CC1 (configuration not stated)	-16.95
COCCN(C)C[C@@H]1CN(C(=O)C(C)(C)c2ccccc2)C[C@@H]1CO	29.59
CS(=O)(=O)Nc1nn(Cc2ccc(F)cc2)cc1Br	-19.12
CCCn1ccnc1CN1CCCC(O)(CN2CCCC2)C1 (configuration not stated)	-81.98
Cc1ccc(CNC(c2cccc(F)c2)c2nccn2C)o1.Cl (configuration not stated)	35.29
CS(=O)(=O)N1CCc2c(cccc2NC(=O)NC2CCCC2)C1	-76.44
CN(Cc1ncc(C(C)(C)C)o1)C1CCCN(c2cccnn2)C1 (configuration not stated)	-55.67
CC(C)CC(=O)N1CC[C@H]2N(C)CC[C@@]2(C(=O)Nc2cccnc2)CC1.O=C(O)C(F)(F)F.O=C(O)C(F)(F)F	15.37
Cc1ncc(CN2CCC(c3ccnn3C)CC2)n1-c1ccccc1	30.79
COc1ccccc1CN1CC(O)CN(C(=O)OCC(C)C)CC1=O (configuration not stated)	-17.94
O=C(NC1CC2(CCN(CCO)CC2)c2ccccc21)c1ccno1.O=C(O)C(F)(F)F (configuration not stated)	-16.34
CCN(C(=O)Nc1nncs1)C(C)c1cccc(OC)c1 (configuration not stated)	-32.07
C[C@@H]1CN(C2(C(=O)N3CCSCC3)Cc3ccccc3C2)C[C@H](C)O1	-246.9

Compound	Percent Effect [%]
C[C@@H]1CN(C(=O)c2cccc(F)c2)C[C@]12CCN(c1ccsc1)C2=O	-98.41
COc1ccc(N2CCC(N3CCOC(C(F)(F)F)C3)CC2)cc1 (configuration not stated)	-105.9
Fc1ccc(CN2CCCC(Cn3cncn3)C2)c2ncccc12 (configuration not stated)	-5.261
N#CCCN(CCN1CCOCC1)Cc1ccc(F)c(Br)c1	50.69
COCCN1C[C@@H]2[C@@H](OC)CCN(Cc3cccs3)[C@@H]2C1.O=C(O)C(F)(F)F.O=C(O)C(F)(F)F	66.16
CC(C)CC(Cc1cccc(Br)c1)C(=O)O (configuration not stated)	-132.5
CC1(C)CC(N(Cc2ccncc2)Cc2cccnc2)CC(C)(C)N1.O=C(O)CC(O)(CC(=O)O)C(=O)O	22.16
Clc1snnc1CN1CCCCC1Cn1cccn1 (configuration not stated)	-105.5
COc1ncc(C2(O)CCN(Cc3cc(F)ccc3F)CC2)c(OC)n1.Cl	-42.34
CC(C)(C#N)c1ccccc1CN(CCO)Cc1ccsc1	-17.47
c1cncc(-c2ccc3c(c2)CCC32CCNCC2)c1	86.19
CCc1noc(C(C)N(C)CC(=O)Nc2cccc(C)c2C)n1 (configuration not stated)	-134.7
Cc1ccc(CN(CCN(C)C)Cc2nc3ccccc3[nH]2)s1	60.93
O=C(Nc1ccccn1)C1CCN(Cc2cccc3c2OCCO3)CC1	-6.102
Cc1cc(C[C@@H]2COC[C@@H]2NC(=O)Cn2c(=O)oc3ccccc32)on1	-110.9
CCN1CCC2(CC1)CC(Nc1ncccn1)CO2 (configuration not stated)	-15.58
Cc1nc(N2CCCC2)ncc1C(=O)Nc1ccc(Br)cc1	-75.85
CC1c2ccsc2CCN1Cc1cc2c(cc1O)OCO2 (configuration not stated)	25.38
O=C(O)C(F)(F)F.O=C(O)C(F)(F)F.c1cncc(OC[C@]23COC[C@H]2CN(Cc2nccs2)C3)c1	-94
CC(=O)Nc1ccc(SCCCC(=O)NCC2CCCO2)nn1 (configuration not stated)	-99.67
Fc1ccc(CN2Cc3nccn3CC(CN3CCOCC3)C2)cc1.O=C(O)C(F)(F)F.O=C(O)C(F)(F)F (configuration not stated)	-18.4
O=C(O)C(F)(F)F.O=C(O)C(F)(F)F.c1cc2c(cc1CN1C[C@@H]3COC[C@@H](N4CCCC4)[C@@H]3C1)OCO2	41.71
O=C(O)C(F)(F)F.c1ccc(N2CCCC3(CCN(Cc4cccs4)C3)C2)nc1 (configuration not stated)	72.7

Compound	Percent Effect [%]
COCCN1C[C@@H]2[C@@H](OC)CCN(Cc3ccc(C)o3)[C@@H]2C1.O=C(O)C(F)(F)F.O=C(O)C(F)(F)F	3.217
COc1c(C)cnc(CN(C)C2CCCCC2)c1C	76.34
COC1CCN(C(=O)Nc2ccccc2)CC(=O)N(C)c2ccccc21 (configuration not stated)	-65.05
O=C(c1ccc2c(c1)OCO2)N1CCCSCC1CN1CCCC1 (configuration not stated)	-7.883
CCOC(=O)N1CCN(c2nc(C)ncc2CC)CC1	-56.83
CCOc1ccc(CN2CCN(C(=O)c3cc(C4CC4)[nH]n3)CC2)cc1	-17.17
CCn1ccc(-c2nnc(SCC(=O)NCC(C)C)n2CC)n1	-143.1
Cc1nc(CNC(=O)NCC(O)c2ccc(F)c(F)c2)cs1 (configuration not stated)	-178.5
Cc1ncsc1C(=O)NCCNc1ncccn1	-77.02
COc1c(C)cnc(CN(C)C(=O)c2ccccc2O)c1C	-65.02
CCCn1nnc(NCc2ccc(-c3ccc(Br)cc3)o2)n1	-170.9
CN(C)c1ncc(CNC(=O)Nc2ccccc2C(F)(F)F)n1C	-113.2
CC(C)N1CCCCC1CCn1cnc2cc(C(F)(F)F)ccc2c1=O (configuration not stated)	-97.47
CS(=O)(=O)NC1CC2(CCN(CC3CC3)CC2)Oc2ccccc21.O=C(O)C(F)(F)F (configuration not stated)	-15.02
CN(Cc1cnn(C)c1)C(=O)CCc1ccc2c(c1)OCO2	-45.89
CN(Cc1ccc(N2CCOCC2)cc1)Cc1noc(C(C)(C)C)n1	-81.05
Cc1cc(C)c2nc(CN3CC[C@@H](O)C3)cc(O)c2c1	-11.32
CNCC[C@H]1CC(C)(C)Oc2ccc(OCC3CC3)cc21	74.97
COc1cccc(S(=O)(=O)N2C[C@@H](N(C)C)[C@H](C(C)C)C2)c1	72.07
CC(C)[C@H]1CN(C2Cc3ccccc3C2)C[C@@H]1NS(=O)(=O)N(C)C	61.34
Oc1cccc(CNC2CCN(CCc3ccncc3)CC2)c1	-23.71
